G9a block = G9a (human) methyltransferase inhibition; Q96KQ7; G9a H3K9 monomethylation, AlphaScreen, 2 h; Potency, µM (top dose mostly 102 µM), inactives show at the top dose activity, negative = inhibition, actives largely listed as inhibitors; actives 8.8% (n = 350,000); AID 504332; also: potency is read from the fitted curve at half-maximal effect; nearly all actives have a fitted effect of over 75% in size
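Readings reflect AlphaScreen signal from monomethyl-H3K9 antibody detection. HMT at 20 nM; substrate b-H3K9 500 nM; cofactor SAM 20 uM; 2 h RT reaction; compounds tested as titrations in qHTS with 15 min preincubation.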
PLK1 PBD inh = blocks phosphopeptide binding to human PLK1 polo-box domain | Plk1 PBD binding of FITC phosphopeptide, fluorescence polarization | Potency, µM, without a hit: max response, negative = inhibition, most hits filed as inhibitors | actives 2.8% (n = 360,000) | AID 720504; also: potency is read from the fitted curve at half-maximal effect; series mostly up to about 57 µM; nearly all actives have a fitted effect of over 65% in size
Target sequence (P53350 whole entry, looked up, the tested form may be a part): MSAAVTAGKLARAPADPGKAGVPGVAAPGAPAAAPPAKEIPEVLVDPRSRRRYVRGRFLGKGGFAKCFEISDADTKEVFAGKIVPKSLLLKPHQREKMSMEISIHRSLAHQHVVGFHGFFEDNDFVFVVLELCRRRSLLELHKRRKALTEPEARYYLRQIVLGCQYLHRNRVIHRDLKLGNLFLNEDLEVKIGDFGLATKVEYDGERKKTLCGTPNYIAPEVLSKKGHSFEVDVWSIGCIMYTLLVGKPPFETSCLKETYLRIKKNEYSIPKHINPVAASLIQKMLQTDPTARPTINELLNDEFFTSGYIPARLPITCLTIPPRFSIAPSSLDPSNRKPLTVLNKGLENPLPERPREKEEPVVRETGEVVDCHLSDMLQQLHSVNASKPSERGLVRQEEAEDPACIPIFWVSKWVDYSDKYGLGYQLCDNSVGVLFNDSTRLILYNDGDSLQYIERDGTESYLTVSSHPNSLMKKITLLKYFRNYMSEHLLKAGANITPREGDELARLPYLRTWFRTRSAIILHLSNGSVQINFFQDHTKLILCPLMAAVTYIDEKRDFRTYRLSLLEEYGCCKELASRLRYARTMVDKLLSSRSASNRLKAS
CCT chaperon mod = modulators of cytosolic chaperonin (CCT/TRiC) activity; AID 651819; actives 0.3% (n = 360,000); activity change, % (test concentration not listed), hits read low; purified chaperonin ATPase assay, HTRF ADP detection, 30 min; in the data active = activity change below about -30%
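TRiC (40 or 20 nM final, by batch activity) in 30 mM Tris pH 7.4, 100 mM KCl, 5 mM MgCl2, 1 mM DTT was treated with compound at 76 uM single dose, then 10 uM ATP, 30 min at 37 °C. ADP was read by HTRF Transcreener.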
Mm-Cpn inhibitor = M. maripaludis TRiC chaperonin inhibition | actives 0.031% (n = 330,000) | Potency, µM (titrated, usually from 76.9 µM), without a hit: at the top dose activity, negative = inhibition, actives largely listed as inhibitors | purified Mm-Cpn ATPase, ADP Transcreener TR-FRET | AID 504842; also: potency is read from the fitted curve at half-maximal effect; nearly all actives have a fitted effect of over 80% in size
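TR-FRET (320 nm excitation; 590 and 665 nm emission) reports ADP made from 10 uM ATP by 25 nM enzyme; compounds were preincubated 10 min, reaction run 30 min, both at 37°C.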
VDR inh = inhibitors of human vitamin D receptor. P11473. VDR-SRC2-3 peptide fluorescence polarization, 2 h. Potency, µM, without a hit: max response, negative = inhibition, usual class: inhibitors. actives 0.93% (n = 400,000). AID 504847; also: potency is read from the fitted curve at half-maximal effect
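Measured by FP: displacement of SRC2-3 coactivator peptide from VDR by library compounds, following a two-hour ambient incubation.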
Sfp PPTase inh = inhibitors of Bacillus subtilis Sfp phosphopantetheinyl transferase; Biochemical Sfp PPTase activity, qHTS; AID 1490; Q9F4F7; Potency, µM, inactives show largest response in the series, negative = inhibition, hits mostly inhibitors; actives 3.5% (n = 310,000);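 also: the enzyme is Sfp with the accession as filed and its product quenches rhodamine fluorescence; potency is read from the fitted curve at half-maximal effect; 0% = enzyme reaction without inhibitor and -100% = no enzyme wells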
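Compounds were incubated with enzyme (final 15 nM) for 15 min at room temperature before substrate addition started the reaction. Fluorescence at 525 nm excitation, 598 nm emission was recorded immediately and after 30 minutes.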
* = called active by the depositor; ! = a repeat was not active; [ ] = another dose, or the depositor's remark. Shown are actives, neighbours in structure and some others; about 10% of the full set was active somewhere. Unless noted, calls follow the shape of the dose curve; as a rule, active = well fitted curve in the direction sought with a large enough effect; inconclusive = small, poorly fitted or top-dose-only effect, or another doubt; inactive = no such curve, though single readings can be large; an effect the other way counts as inactive or inconclusive. Unless noted, % is scaled to controls: 0 for no effect and ±100 for the full control effect.

COc1ccc(C(=O)c2ccccc2)c(O)c1O was read as VDR inh inconclusive and Sfp PPTase inh 56µM*.
Screening CCc1ccccc1NC(=O)CCn1cccn1 returned G9a block 7%[59 µM] and VDR inh 0%.
CCCN(CCC)C(=O)c1c[nH]c2ccc(S(=O)(=O)N(C)c3ccc(Cl)cc3)cc2c1=O was read as G9a block -4%[59 µM] and VDR inh 0%.
`O=C(NNC(=S)NC(=O)c1cccnc1)c1ccc(Cl)cc1` gave G9a block 22µM*, PLK1 PBD inh -27%, CCT chaperon mod 0, Mm-Cpn inhibitor 0%, VDR inh -12% and Sfp PPTase inh 1%.
For O=C(Nc1cccc(S(=O)(=O)N2CCCCC2)c1)c1ccccn1 the results were G9a block 5.6µM*, PLK1 PBD inh -17%, CCT chaperon mod -2, Mm-Cpn inhibitor -2%, VDR inh -10% and Sfp PPTase inh 2%.
`CCn1c(SCC(=O)N2CCCCC2C)nnc1-c1ccco1` (configuration not stated) gave G9a block 35µM*, PLK1 PBD inh -2%, CCT chaperon mod -3, Mm-Cpn inhibitor 0%, VDR inh -8% and Sfp PPTase inh -5%.
CCC(=O)N1c2ccccc2CC1C(=O)NCc1cc(Br)ccc1OC (configuration not stated) was read as G9a block 22%[59 µM] and VDR inh 14%.
`Cc1ccc(/C=C/C(=O)NCCc2c[nH]c3ccccc23)o1` gave G9a block 45µM*, PLK1 PBD inh -18%, CCT chaperon mod 0, Mm-Cpn inhibitor 2%, VDR inh -3% and Sfp PPTase inh 28µM*.
`O=c1nc2ccccn2c2ccc(S(=O)(=O)N3CCCCC3)cc12` gave G9a block 45µM*, PLK1 PBD inh -10%, CCT chaperon mod -3, Mm-Cpn inhibitor 0%, VDR inh 1% and Sfp PPTase inh 27%.
For CCCCC(=O)NC(=S)Nc1c(C)cc(Br)cc1C the results were G9a block 10µM*, PLK1 PBD inh 15µM*, CCT chaperon mod 0, Mm-Cpn inhibitor -1%, VDR inh -24% and Sfp PPTase inh 35µM*.
`O=C(NNC1=NCCCCC1)c1ccccc1` gave G9a block -51%, PLK1 PBD inh -3%, CCT chaperon mod -2, Mm-Cpn inhibitor -1%, VDR inh 6% and Sfp PPTase inh 8%.
CN(C)CCCN(C(=O)c1ccc(S(=O)(=O)N2CCc3ccccc3C2)cc1)c1nc2ccc(F)cc2s1 was read as G9a block 40µM*, PLK1 PBD inh -11%, CCT chaperon mod 1, Mm-Cpn inhibitor 1%, VDR inh 1% and Sfp PPTase inh 45µM*.
COc1ccc(C2c3cc(OC)c(OC)cc3Cc3c4cc(OC)c(OC)cc4cc[n+]32)cc1OC (configuration not stated) was read as VDR inh -14% and Sfp PPTase inh -15%.
Screening CCOC(=O)C1CCN(C(=O)Cn2nc(CC)n3cccc3c2=O)CC1 returned G9a block 15%, PLK1 PBD inh 27µM*, CCT chaperon mod -1, Mm-Cpn inhibitor -7%, VDR inh inconclusive and Sfp PPTase inh 19%.
Screening CCOC(=O)N1CCN(Cc2nc3cc(NC(=O)C(C)C)ccc3n2C(C)C)CC1 returned G9a block 1%[59 µM] and VDR inh 1%.
`CN(C)c1ncc2nc(-c3ccccc3)c(=O)n(-c3ccccc3)c2n1` gave G9a block 3%[0.501 µM], VDR inh 2% and Sfp PPTase inh 33%.
For Nc1nc(C2CCOCC2)cs1 the results were G9a block 3%, PLK1 PBD inh 0%, CCT chaperon mod 2, Mm-Cpn inhibitor 0%, VDR inh 13% and Sfp PPTase inh 18%.
For CCn1nc(-c2ccccc2)c(-c2ccccc2)c(C(=O)Nc2nc(C)c(C(=O)N(C)C)s2)c1=O the results were G9a block -3%[59 µM] and VDR inh -2%.
`O=C1c2ccccc2C(=O)C12OC2c1ccc(Cl)cc1Cl` (configuration not stated) gave G9a block inconclusive, PLK1 PBD inh -27%, CCT chaperon mod -16, Mm-Cpn inhibitor 0%, VDR inh 89µM* and Sfp PPTase inh -13%.
`O=C(NNc1cccc(Cl)c1)c1cccnc1Cl` gave G9a block 10µM*, PLK1 PBD inh 5%, CCT chaperon mod 0, Mm-Cpn inhibitor -1%, VDR inh -4% and Sfp PPTase inh -2%.
For COc1ccc(Cl)cc1-c1n[nH]c(=S)n1C1CCCCC1 the results were G9a block 1.4µM*, PLK1 PBD inh -2%, CCT chaperon mod -4, Mm-Cpn inhibitor -6%, VDR inh -5% and Sfp PPTase inh 12%.
`O=C(c1ccco1)N1CCN(c2nc(C3CC3)nc3sc4c(c23)CCCC4)CC1` gave G9a block -96%[59 µM], PLK1 PBD inh -24%, CCT chaperon mod -4, Mm-Cpn inhibitor -3%, VDR inh inconclusive and Sfp PPTase inh 79µM*.
`NC(=S)NN=C(c1ccccc1)c1ccccc1` gave G9a block 40µM*, PLK1 PBD inh -17%, CCT chaperon mod -2, Mm-Cpn inhibitor 1%, VDR inh 1% and Sfp PPTase inh 12%.
Screening N#Cc1ccc(CSc2nc3c(c(=O)[nH]2)CCCC3)cc1 returned G9a block inconclusive and VDR inh 11%.
COc1ccc(-c2nc3cnc(N4CCNCC4)nc3n(-c3ccccc3)c2=O)cc1 was read as G9a block 12%[12.7 µM], VDR inh -3% and Sfp PPTase inh 1%.
For O=C(Cn1cccc1C(=O)c1ccccc1)NCCc1ccccc1 the results were G9a block -9%, PLK1 PBD inh -17%, CCT chaperon mod -2, Mm-Cpn inhibitor 2%, VDR inh 0% and Sfp PPTase inh 8%.
`CC(=O)NC1[C@H](O)C[C@@](O)(C(=O)O)O[C@H]1[C@H](O)[C@H](O)CO` (some centres not stated) gave G9a block -8%[12.7 µM], VDR inh 13% and Sfp PPTase inh 23%.

Assay outcomes: PubChem, National Center for Advancing Translational Sciences (NCATS)
